Consider seven molecules from PubChem BioAssay (Tox21).

The structures appear in SMILES notation. Results filed as inconclusive are left out. Active and inactive are the calls of the source. Unless noted, calls follow the shape of the full dose curve.

Test [1] is described as follows: Nuclear factor erythroid 2-related factor 2/antioxidant responsive element (Nrf2/ARE) small molecule agonists: qHTS cell viability counter screen in human keratinocytes (AID 1919968; active = well fitted curve in the direction sought with a large enough effect in the repeat runs; an effect the other way counts as inactive or inconclusive; also: nearly all actives have a fitted effect of over 55% in size). The gist of the method:
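Seed 1,500 KeratinoSens cells per well, then incubate 5 h at 37 C/5% CO2. Add compounds in DMSO and incubate 23 h. Add CellTiter-Fluor, wait 1 h and read fluorescence.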

Test [2] in a line: Nuclear factor erythroid 2-related factor 2/antioxidant responsive element (Nrf2/ARE) small molecule agonists: luciferase reporter gene qHTS assay in human keratinocytes (AID 1919969; also: nearly all actives have a fitted effect of over 35% in size; also: potency is read from the fitted curve at half-maximal effect). (In general: A reporter such as luciferase makes a cellular process visible.)
Test [3] has as its target Gonadotropin-releasing hormone receptor (Homo sapiens) (UniProt P30968). As to the kind of experiment: Human gonadotropin-releasing hormone receptor (GnRHR) small molecule agonists, calcium flux assay in GnRHR-HEK293 cells (AID 1920063). Also: nearly all actives have a fitted effect of over 35% in size. Put shortly:
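Cells: HEK293 stably expressing human GnRHR. Steps: overnight (18 h) culture, 1 h calcium dye loading at 37 C, compound addition, kinetic fluorescence read at 480/540 nm. Each compound tested at 15 concentrations in triplicate.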
In general terms: A change in cytosolic calcium serves as a functional read-out for many receptors and channels.

The target in test [4] is KiSS-1 receptor (Homo sapiens) (UniProt Q969F8). Kind of test: Human kisspeptin (KISS1R) small molecule agonists, calcium flux assay in KISS1R-HEK293 cells (AID 1920064; active = well fitted curve in the direction sought with a large enough effect in the repeat runs; an effect the other way counts as inactive or inconclusive). The gist of the method:
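Cells plated and incubated 18 h; dye added, 1 h at 37 C; compounds in DMSO pinned in; signal read at 480/540 nm every second for 3 min. Each compound tested at 15 concentrations in triplicate.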

Test [5] can be described thus: p53 small molecule agonists, cell-based qHTS assay with human liver microsomes (AID 1963577).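 Also: p53 response element beta-lactamase reporter cells with liver microsomes plus NADPH.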 Put shortly:
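HLM-supplemented p53RE-bla reporter assay: 16 h compound exposure at 37 C, microsomes and NADPH each 0.5 mg/mL final, read by fluorescence intensity.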
On the technique in general: In qHTS, concentration-response curves come from the screen itself.

Test [6] in a line: p53 small molecule agonists, cell-based qHTS assay with human liver microsomes: qHTS cell viability counter screen (AID 1963579). Also: nearly all actives have a fitted effect of over 45% in size. The gist of the method: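 Viability of p53RE-bla cells is measured as CellTiter-Glo luminescence following a 16 h, 37 C incubation with compound, liver microsomes from human donors and NADPH.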
A short description of test [7]: p53 small molecule agonists, cell-based qHTS assay with rat liver microsomes: qHTS cell viability counter screen (AID 1963580). Also: nearly all actives have a fitted effect of over 45% in size. The gist of the method: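 p53RE-bla HCT-116 cells (4,000/well) rested 5 h at 37 C, then given Tox21 compounds in DMSO with rat liver microsomes (0.5 mg/mL final) plus NADPH (0.5 mg/mL final) for 16 h at 37 C. Viability read by CellTiter-Glo luminescence after 30 min at room temperature.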

Test [8] can be described thus: p53 small molecule agonists, cell-based qHTS assay: qHTS cell viability counter screen (AID 1963581). Also: nearly all actives have a fitted effect of over 45% in size. The gist of the method: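 Cells: HCT-116 with p53 response element-driven beta-lactamase. Treatment: 16 h, 37 C, compounds in DMSO. Read: CellTiter-Glo luminescence after 30 min RT.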
Test [9] deals with 5-hydroxytryptamine receptor 2A (Homo sapiens) (UniProt P28223). As to the kind of experiment: 5-hydroxytryptamine receptor 2A (HTR2A) small molecule antagonists, cell-based qHTS assay (AID 1963586). Also: nearly all actives have a fitted effect of over 45% in size. Also: potency is read from the fitted curve at half-maximal effect. The gist of the method: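 Antagonist-mode intracellular calcium assay: DOI (4 nM) added after 5 min compound pre-incubation at room temperature to dye-loaded HTR2A-CHO cells. Fluorescence followed for 3 min, sampled every second.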
Sequence of 5-hydroxytryptamine receptor 2A (Homo sapiens) (P28223 whole entry, looked up): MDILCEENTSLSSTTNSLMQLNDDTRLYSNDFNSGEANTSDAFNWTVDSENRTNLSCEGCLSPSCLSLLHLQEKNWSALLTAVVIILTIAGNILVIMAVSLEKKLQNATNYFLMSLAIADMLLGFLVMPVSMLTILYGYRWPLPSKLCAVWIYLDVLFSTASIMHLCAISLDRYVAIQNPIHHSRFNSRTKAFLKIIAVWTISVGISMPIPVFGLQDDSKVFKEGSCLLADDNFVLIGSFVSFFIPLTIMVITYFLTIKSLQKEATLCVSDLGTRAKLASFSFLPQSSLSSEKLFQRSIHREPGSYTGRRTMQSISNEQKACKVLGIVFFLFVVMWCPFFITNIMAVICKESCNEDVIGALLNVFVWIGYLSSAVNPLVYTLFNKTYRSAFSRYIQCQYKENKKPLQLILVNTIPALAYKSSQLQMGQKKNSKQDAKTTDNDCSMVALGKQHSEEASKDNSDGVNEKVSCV

Test [10] shares this target. Kind of test: 5-hydroxytryptamine receptor 2A (HTR2A) small molecule agonists, cell-based qHTS assay (AID 1963587). Also: nearly all actives have a fitted effect of over 30% in size. Put shortly:
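HTR2A-CHO cells, plated 18 h at 37 C/5% CO2, dye-loaded 1 h at 37 C; compounds in DMSO added by pin tool (agonist mode). Intracellular calcium flux read as kinetic fluorescence on FDSS over 2 min at 1 s intervals.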

In test [11] the target is Muscarinic acetylcholine receptor M1 (Homo sapiens) (UniProt P11229). Kind of test: Cholinergic receptor muscarinic 1 (CHRM1) small molecule antagonists, cell-based qHTS assay (AID 1963588). Also: nearly all actives have a fitted effect of over 40% in size. Also: potency is read from the fitted curve at half-maximal effect. Put shortly:
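CHRM1-CHO calcium-flux assay, antagonist mode. Cells were seeded 18 h, dye-loaded 1 h at 37 C and given compound for 5 min at RT, then acetylcholine was added at 50nM. FDSS fluorescence was read 3 min; 15 concentrations, three runs.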

Test [12] shares this target. As to the kind of experiment: Cholinergic receptor muscarinic 1 (CHRM1) small molecule agonists, cell-based qHTS assay (AID 1963589). Also: nearly all actives have a fitted effect of over 35% in size. Put shortly: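 Agonist-mode qHTS in CHO cells stably carrying human muscarinic M1. Intracellular calcium is tracked by fluorescence every second after compound transfer; each compound runs at 15 concentrations in three independent runs.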

In test [13] the target is D(2) dopamine receptor (Homo sapiens) (UniProt P14416). Kind of test: Dopamine D2 receptor (DRD2) small molecule antagonists, cell-based qHTS assay (AID 1963595; active = well fitted inhibition curve with a large enough effect in the signal ratio in the repeat runs, with a control signal flat; the % refers to the signal ratio). Put shortly:
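Stable D2 receptor HEK293 line, 24 h after seeding. Compound preincubated 10 min, then quinpirole (12 nM) with forskolin analogue NKH477 (200 nM), 30 min, room temperature. Detection by time-resolved FRET of cAMP.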

Test [14] can be described thus: p53 small molecule agonists, cell-based qHTS assay with rat liver microsomes (AID 1963578). Put shortly: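 Quantitative HTS of the Tox21 10K library: p53RE-bla cells, rat liver microsomes plus NADPH at 0.5 mg/mL final each, 16 h at 37 C, beta-lactamase fluorescence detection.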
Test [15] is described as follows: cAMP Responsive Elements (CRE) small molecule agonists, cell-based qHTS assay (AID 1963590). The gist of the method: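 Agonist mode qHTS in CRE-bla HEK 293T cells: compounds dosed from DMSO for 3 h at 37 C/5% CO2, followed by LiveBLAzer B/G FRET substrate for 2 h at room temperature.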
A short description of test [16]: cAMP Responsive Elements (CRE) small molecule antagonists, cell-based qHTS assay (AID 1963591; active = well fitted inhibition curve with a large enough effect in the signal ratio in the repeat runs, not every such curve was filed as active; the % refers to the signal ratio). Put shortly:
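Antagonist mode: test compounds are co-incubated with the adenylyl cyclase activator NKH477 (0.25 uM final) on CRE-bla HEK293T cells for 3 h at 37 °C, followed by LiveBLAzer substrate loading.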

Test [17] addresses Beta-2 adrenergic receptor (Homo sapiens) (UniProt P07550). As to the kind of experiment: Adrenergic beta2 receptor (ADRB2) small molecule antagonists, cell-based qHTS assay (AID 1963592). Also: series mostly up to about 92 µM; nearly all actives have a fitted effect of over 50% in size. Put shortly: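 Cells (CHO, stable ADRB2 overexpression) incubated 18-20hr at 37C; compounds added from DMSO; agonist mix (1nM isoproterenol, 100uM IBMX, 25uM Ro-20-1724) added; 0.5hr RT; d2-cAMP and anti-cAMP-cryptate added; 1hr RT; 665/615 nm read.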

The target in test [18] is D(2) dopamine receptor (Homo sapiens) (UniProt P14416). Kind of test: Dopamine D2 receptor (DRD2) small molecule agonists, cell-based qHTS assay (AID 1963594). Also: nearly all actives have a fitted effect of over 35% in size. The gist of the method:
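HEK293 cells stably expressing DRD2 were cultured 24 h at 37 C, then given Ro20-1724 (0.1 mM final) and compounds for 10 min at room temperature. NKH477 (200nM) was then added for 30 min. cAMP was read by HTRF.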

Test [19] in a line: p53 small molecule agonists, cell-based qHTS assay (AID 1963582; active = well fitted activation curve with a large enough effect in the signal ratio in the repeat runs, not every such curve was filed as active; the % refers to the signal ratio). The gist of the method:
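Quantitative HTS in p53RE-bla cells: after a 5 h settling period, compounds delivered in DMSO were left on cells for 16 h at 37 C, and reporter induction was measured as fluorescence following 2 h substrate loading.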

The nature of test [20]: G protein-coupled receptor (GPCR) small molecule agonists, calcium flux assay: HEK293 wild type cell line counter screen (AID 1920065). Put shortly: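 Counter-screen of the Tox21 10K library for non-specific calcium release: dye-loaded cells received compounds in DMSO and were monitored by kinetic fluorescence (480/540 nm, 3 min). Fifteen concentrations, run in triplicate.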

Sequence of D(2) dopamine receptor (Homo sapiens) (P14416 whole entry, looked up): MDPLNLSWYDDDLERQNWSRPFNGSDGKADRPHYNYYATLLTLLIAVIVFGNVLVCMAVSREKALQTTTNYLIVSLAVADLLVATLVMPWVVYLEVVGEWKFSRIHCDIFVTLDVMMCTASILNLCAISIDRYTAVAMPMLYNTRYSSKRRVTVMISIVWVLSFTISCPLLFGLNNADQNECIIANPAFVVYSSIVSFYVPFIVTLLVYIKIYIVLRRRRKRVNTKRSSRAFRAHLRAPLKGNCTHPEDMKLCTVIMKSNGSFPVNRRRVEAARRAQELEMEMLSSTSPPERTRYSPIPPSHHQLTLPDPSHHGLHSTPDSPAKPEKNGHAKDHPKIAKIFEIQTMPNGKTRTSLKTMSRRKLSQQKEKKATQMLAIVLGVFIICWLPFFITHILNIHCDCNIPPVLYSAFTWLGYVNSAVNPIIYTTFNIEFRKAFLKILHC
Sequence of Muscarinic acetylcholine receptor M1 (Homo sapiens) (P11229 whole entry, looked up): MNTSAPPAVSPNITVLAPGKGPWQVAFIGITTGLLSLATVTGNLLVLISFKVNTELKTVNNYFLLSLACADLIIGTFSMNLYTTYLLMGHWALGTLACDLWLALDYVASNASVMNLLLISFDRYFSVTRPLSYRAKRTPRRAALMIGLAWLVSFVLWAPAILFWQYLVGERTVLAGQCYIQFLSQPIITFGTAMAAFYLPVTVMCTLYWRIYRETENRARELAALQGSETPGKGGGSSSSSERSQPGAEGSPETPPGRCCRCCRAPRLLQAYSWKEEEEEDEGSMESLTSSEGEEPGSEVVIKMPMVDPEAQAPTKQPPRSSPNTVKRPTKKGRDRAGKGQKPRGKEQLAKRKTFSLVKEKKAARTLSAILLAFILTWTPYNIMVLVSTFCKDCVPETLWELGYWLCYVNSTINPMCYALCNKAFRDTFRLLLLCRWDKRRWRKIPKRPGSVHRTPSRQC
Sequence of KiSS-1 receptor (Homo sapiens) (Q969F8 whole entry, looked up): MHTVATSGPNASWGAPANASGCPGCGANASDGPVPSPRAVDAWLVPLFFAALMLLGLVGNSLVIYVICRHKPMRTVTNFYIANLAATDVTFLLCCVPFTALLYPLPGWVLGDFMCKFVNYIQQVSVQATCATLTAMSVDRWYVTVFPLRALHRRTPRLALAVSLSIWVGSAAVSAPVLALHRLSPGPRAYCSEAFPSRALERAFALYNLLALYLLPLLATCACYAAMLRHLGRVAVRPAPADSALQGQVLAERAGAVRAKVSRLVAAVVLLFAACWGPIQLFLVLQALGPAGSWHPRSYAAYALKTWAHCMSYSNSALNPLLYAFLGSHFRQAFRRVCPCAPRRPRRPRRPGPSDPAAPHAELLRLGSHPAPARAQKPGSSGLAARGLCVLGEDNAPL
Sequence of Beta-2 adrenergic receptor (Homo sapiens) (P07550 whole entry, looked up): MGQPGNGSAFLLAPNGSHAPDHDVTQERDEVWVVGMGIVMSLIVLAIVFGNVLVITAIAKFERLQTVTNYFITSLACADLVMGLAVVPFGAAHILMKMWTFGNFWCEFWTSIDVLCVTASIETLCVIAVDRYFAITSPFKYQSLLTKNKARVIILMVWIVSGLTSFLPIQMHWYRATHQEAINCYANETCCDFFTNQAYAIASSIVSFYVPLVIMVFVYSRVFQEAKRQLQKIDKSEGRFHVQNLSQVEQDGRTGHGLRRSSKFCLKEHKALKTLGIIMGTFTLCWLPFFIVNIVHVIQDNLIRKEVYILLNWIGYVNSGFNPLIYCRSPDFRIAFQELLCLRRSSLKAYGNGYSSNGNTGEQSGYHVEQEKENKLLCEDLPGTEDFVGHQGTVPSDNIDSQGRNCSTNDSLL
Sequence of Gonadotropin-releasing hormone receptor (Homo sapiens) (P30968 whole entry, looked up): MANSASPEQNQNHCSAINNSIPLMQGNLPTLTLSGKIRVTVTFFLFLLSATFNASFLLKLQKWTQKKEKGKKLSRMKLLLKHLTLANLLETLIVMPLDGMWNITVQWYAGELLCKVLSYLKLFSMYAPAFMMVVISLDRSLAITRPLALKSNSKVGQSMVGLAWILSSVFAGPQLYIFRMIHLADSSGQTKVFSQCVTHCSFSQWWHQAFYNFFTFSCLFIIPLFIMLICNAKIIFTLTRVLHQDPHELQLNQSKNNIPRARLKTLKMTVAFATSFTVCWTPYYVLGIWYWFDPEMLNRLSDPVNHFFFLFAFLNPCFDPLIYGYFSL

Consider `CCCC1CCCC(=O)O1` (stereo unspecified), for which the Potency result in [1], in test [2], in test [3], in test [5], in test [6] and in test [7] was “inactive” each time. The Potency result in test [8], in [9], in test [10], in test [11], in test [12] and in [13] was “inactive” in each case. In addition, in test [4], the outcome was inactive.
As for `CCc1nccnc1C`, the Potency result in test [1], in [2], in test [3], in test [5], in test [14] and in test [6] was “inactive” each time. For the same molecule, the Potency result in [8], in test [9], in test [10], in test [11], in [12] and in test [15] was “inactive” each time. The Potency entry in test [16], in test [17], in test [18] and in test [13] was “inactive” each time. Also, the outcome in test [4] was inactive.
For the molecule `CC(C)C[P+](C)(CC(C)C)CC(C)C`, the Potency result in [1], in [2], in [3], in [5], in test [6] and in test [7] was “inactive” each time. Besides, the Potency result in test [8], in [19], in test [9], in [10], in test [11] and in [12] was “inactive” in each case. For the same molecule, the Potency result in [15], in test [16], in test [17], in test [18] and in [13] was “inactive” in each case. Moreover, the outcome in test [4] was inactive.
Regarding `CCOC(=O)C(O)c1ccccc1` (stereo unspecified), the Potency result in [1], in test [2], in test [3], in [5], in test [14] and in [6] was “inactive” in each case. For the same molecule, the Potency entry in [7], in test [8], in test [19], in test [9], in test [10] and in [11] was “inactive” each time. Further, the Potency entry in test [12], in test [15], in [16], in [17], in test [18] and in test [13] was “inactive” throughout. In [20], the result was inactive.
For the molecule `CC1=C2[C@@H]([C@H](C)CC[C@H]2/C=C(\C)C(=O)O)[C@H](O)C1`, the Potency result in test [1], in test [2], in test [3], in test [5], in [6] and in test [7] was “inactive” in each case. Also, the Potency result in test [8], in test [19], in [9], in [10], in [12] and in test [16] was “inactive” each time. For the same molecule, the Potency entry in [17], in [18] and in test [13] was “inactive” throughout. In addition, the result in test [4] was inactive. Besides, in [11], the Potency is 2.6 nM (active).
Turning to `CCC(=O)OC(=O)CC`, the Potency entry in test [1], in test [3], in test [5], in [14], in test [6] and in [7] was “inactive” in each case. In addition, the Potency entry in [8], in test [19], in test [11], in test [12], in test [15] and in test [16] was “inactive” throughout. In addition, the Potency result in test [17], in test [18] and in test [13] was “inactive” throughout. The Potency in test [2] was 27100 nM (active). Moreover, in test [20], the outcome was inactive.
Consider `CC(C)Cc1ccc(C(C)C(=O)OCc2ccccn2)cc1` (stereo unspecified), for which the Potency result in [1], in test [2], in [3], in [5], in test [14] and in test [6] was “inactive” each time. Besides, the Potency entry in test [7], in [8], in test [10], in test [12], in test [15] and in test [17] was “inactive” each time. Besides, the Potency result in test [13] is “inactive”. Also, the result in test [20] was inactive. Further, the Potency in test [9] was 2050 nM (active).
